Results filed as inconclusive are left out. Calls of active or inactive are those of the source. Calls follow the shape of the dose curve; as a rule, active = well fitted cell-killing curve with a large enough effect; inconclusive = small, poorly fitted or top-dose-only effect; inactive = flat fitted curve, though single readings scatter. Numbered stars: 1 amine (or outer) side, 2 acyl side, 3 side chain; on linkers, the order of the positions; unused ones are H or OH. Bridge positions count the residues as written; N and C are the ends. Square brackets hold non-standard residues; d marks the D form. Peptide text beside a SMILES is read from it. ξ: configuration not given here. Phe(3R-OH) = O=C([C@@H](N[*:1])[C@H](O[*:3])c1ccccc1)[*:2]; NMeTrp(4-OMe) = CN[C@@H](Cc1c[nH]c2cccc(OC)c12)C(=O)O; ξThr(3R)(O-yl) = C[C@@H](O[*:3])C(N[*:1])C(=O)[*:2]; NMeThr(3ξ) = CN[C@H](C(=O)O)C(C)O; NMeL = CN[C@@H](CC(C)C)C(=O)O; NMeV = CN[C@H](C(=O)O)C(C)C; ξIle = CC[C@H](C)C(N)C(=O)O; ξV = CC(C)C(N)C(=O)O
assay: OV-SAHO Cancer Cell Toxicity qHTS against the NCATS CANVASS Library (AID 1347348); settings: OV-SAHO viability, CellTiter-Glo luminescence, 72 h; series mostly up to 38.3 µM; activity change, negative = cytotoxicity: at the top concentration; also: nearly all actives have a fitted effect of over 55% in size
Source text: Natural products and their derivatives continue to be wellsprings of nascent therapeutic potential. However, many laboratories have limited resources for biological evaluation, leaving their previously isolated or synthesized compounds largely or completely untested. To address this issue, the Canvass library of natural products was assembled (https://tripod.nih.gov/canvass), in collaboration with academic and industry researchers, for quantitative high-throughput screening (qHTS) across a diverse set of cell-based and biochemical assays. The pure (>85% purity by liquid chromatography/mass spectrometry [LC/MS]) Canvass library of 346 natural products were submitted by 45 academic laboratories and companies around the world. We collected pure natural products to circumvent deconvolution and structure elucidation due to time and resource limitations. The library was formatted into 1536-well plates and evaluated in 50 qHTS (in an 11-pnt concentration series) bioassays with broad scope of disease-relevant mechanisms. The resulting data set from 50 different assays was then systematically analyzed to identify overall trends and specific natural products with interesting biological activities. Reported herein are the results of each individual qHTS and their corresponding assay protocol. National Center for Advancing Translational Sciences (NCATS), Rockville, MD National Institute of Health (NIH), Bethesda, Maryland
Cancer Cell Toxicity protocol for cell lines COV-362, OV-KATE, OV-SAHO, UWB1.289, UWB1.289-WTBRCA1, HEK-293, HPAF-II, Panc-1005, SW1088, or U-118MG. 1. In a 1536 well, white solid bottom tissue culture plates (Corning 7494), corresponding cells (COV-362, OV-KATE, OV-SAHO, UWB1.289, UWB1.289-WTBRCA1, HEK-293, HPAF-II, Panc-1005, SW1088, or U-118MG) were dispensed in each well at a final concentration of 1000 cells / well (6uL volume) using the Multidrop Combi (Thermo Fisher Scientific) dispenser. 2. The plates were incubated for 4 hours at 37 degrees C/5% CO2/95% Rh. 3. Compounds were pin transferred (~23nL volume) via Wako Pin-tool (Wako Automation, Richmond VA) equipped with a 1536 pin head. The assay plates were treated with compounds in an 11-pnt concentration series with a final concentration range of […] to 85uM. 4. Bortezomib was used as a single dose control (0.5mM column 4, rows 1 - 32) at a final concentration of 1.9uM and as a 16pnt titration (1mM; 1:2 dilution; 16-points; n = 2; column 3, rows 1 - 32) with final concentration range of 0.1nM - 3.8uM. 5. The assay plates were incubated for 72 hours at 37 degrees C/5% CO2/95% Rh. 6. 3uL CellTiter-Glo detection reagent was then added to the plates (columns 2 - 48, rows 1 - 32) and incubated at room temperature for additional 15min. 7. Luminescence signal was acquired via the ViewLux plate reader (PerkinElmer) using a clear filter, 2 second exposure and 2x binning settings.
% is scaled to controls: 0 for no effect and ±100 for the full control effect; potency is read from the fitted curve at half-maximal effect.

SMILES | activity change, negative = cytotoxicity | Potency
CC[C@H](C)C(NC(=O)[C@@H](NC)C(C)C)C(=O)NC1C(=O)N(C)[C@@H](C(C)O)C(=O)N[C@@H](C(C)C)C(=O)N(C)[C@@H](CC(C)C)C(=O)NC(C(C)C)C(=O)N(C)[C@@H](C(C)C)C(=O)N(C)[C@@H](Cc2c[nH]c3cccc(OC)c23)C(=O)N[C@@H](C(C)C)C(=O)N[C@@H]([C@H](O)c2ccccc2)C(=O)N[C@@H](C(C)C)C(=O)O[C@@H]1C (stereo partly drawn) (H-[NMeV][ξIle][ξThr(3R)(O-yl)][NMeThr(3ξ)]V[NMeL][ξV][NMeV][NMeTrp(4-OMe)]V[Phe(3R-OH)]V; ester 3-C) | -9.76% (inactive) | –
CC(=O)O[C@@H]1C=C2C(=O)OC[C@]2(O)[C@@]2(C)CCCC(C)(C)[C@H]12 | – | 5.94 µM (active)
C=C1C(=O)C[C@H]2C[C@@H]1[C@]2(C)CCC=C(C)C | -8.68% (inactive) | –
C=C(C)C(=O)O[C@H]1C[C@H](C)[C@@H](OC(C)=O)CC[C@@]2(C)O[C@@H]2[C@H]2OC(=O)C(COC(C)=O)=C12 | – | 2.36 µM (active)
C=C1C[C@@]23C=CC(=O)[C@@](C)(CCC(=O)Nc4c(OC5O[C@H](CO)[C@@H](O)[C@H](O)[C@H]5O)ccc(C(=O)O)c4O)C2C[C@@H]1CC3 (stereo not given in full) | -1.75% (inactive) | –
C=C1C(=O)O[C@H]2[C@H]1CC/C(CO)=C\CC[C@@]1(C)O[C@@H]21 | – | 23.6 µM (active)
C[C@@H]1C(=O)[C@]23CC[C@H]1C[C@]21O[C@H]2C(C)(C)C=CC(=O)[C@@]23COC1=O | -6.59% (inactive) | –
C=C(C)[C@@H]1CC[C@]2(C)CC[C@]3(C)[C@H](CC[C@@H]4[C@@]5(C)CC[C@H](O)C(C)(C)[C@@H]5CC[C@]43C)[C@@H]12 | – | inactive
C[C@@]12CCC[C@@](C)(C(=O)O)[C@H]1CC[C@]13C[C@H]4C[C@H](O[C@@]4(C)C1)[C@H]32 | 0% (inactive) | –
CC1C(=O)C23CCC1C[C@@]21O[C@H]2C(C)(C)C=CC(=O)[C@@]23COC1=O (stereo not given in full) | 0.613% (inactive) | –
C[C@@H]1O[C@@H](O[C@@H]2[C@@H](O)[C@H](O[C@@H]3[C@@H](O)[C@@H](O)C(O[C@H]4[C@H](OC(=O)[C@]56CCC(C)(C)C[C@H]5C5=CCC7[C@@]8(C)C[C@H](O)[C@H](O[C@@H]9C[C@H](CO)[C@@H](O)[C@H](O)[C@H]9O)[C@@](C)(CO)C8[C@H](O)C[C@@]7(C)[C@]5(C)CC6)OC[C@H](O)[C@@H]4O)O[C@H]3C)OC[C@H]2O)[C@H](O)[C@H](O)[C@H]1O (stereo not given in full) | -3.72% [at 22.9 µM] (inactive) | –
O=C1C[C@@H](c2ccc(O)c(-c3c(O)cc(O)c4c3O[C@H](c3ccc(O)cc3)CC4=O)c2)Oc2cc(O)cc(O)c21 | -14.6% [at 22.9 µM] (inactive) | –
CC1=CC[C@@]2(C[C@@H]1O)[C@@H](C(=O)O)CC[C@H]2C(C)C | -3.95% (inactive) | –
C[C@@H]1O[C@H](c2c(O)cc(O)c3c(=O)cc(-c4ccc(O)cc4)oc23)[C@H](O)[C@H](O)[C@H]1O | -1.02% (inactive) | –
COc1ccc([C@@H]2c3cc(OC)c(OC)cc3C(=O)[C@H](C)C2C)cc1OC (stereo not given in full) | -3.3% [at 7.64 µM] (inactive) | –
CC1=CC2=C[C@H](C)C[C@@]23OC(=C(C)C3=O)CC(C)(C)/C=C/C1=O | – | 2.11 µM (active)
CCC1=C2CCCN3C(=O)O[C@H]([C@H]1OC(C)=O)[C@H]23 | -9.36% (inactive) | –
C=C[C@]1(C)CC[C@@H]([C@H](C)C(=O)/C=C/C(C)C)O1 | -2.8% (inactive) | –
C[C@@]12C[C@@H](C[C@H]3C(=O)O[C@@H](c4ccoc4)[C@H](OC(=O)c4ccccc4)[C@@H]31)OC2=O | 1.46% (inactive) | –
O=C(OC1Cc2c(O)cc(O)cc2OC1c1cc(O)c(O)c(O)c1)c1cc(O)c(O)c(O)c1 (stereo not given) | -13.5% (inactive) | –

SMILES | activity change, negative = cytotoxicity | Potency
O=C1CC(c2cc(O)cc(O)c2)Oc2cc(O)ccc21 (stereo not given) | -6.92% (inactive) | –
CO[C@@H]1[C@H](O)[C@@H](C)O[C@@H](OC[C@@H]2C(C)OC(=O)/C=C/[C@H](C)C(O[C@@H]3O[C@H](C)CC4(OC(=O)O[C@@H]4C)C3O)[C@@H](C)CC(C)C(=O)CC[C@H]3OC23)[C@@H]1OC (stereo not given in full) | 0.551% (inactive) | –
O=Cc1ccc2n1C[C@@]1(C[C@H](O)[C@@H](CO)O1)OC2 | -8.8% (inactive) | –
C[C@@H]1C[C@H]2C[C@]3(CCCCN3C)[C@@H]3C[C@H]2[C@H](C1)N(C)C3 | 1% (inactive) | –
CCCCCCCCCCCCCCC[C@H](O)C[C@@H](O)C[C@@H](O)C[C@@H](O)C[C@@H](O)C[C@H]1CC=CC(=O)O1 | – | 1.49 µM (active)
CO[C@H]1/C=C/CC[C@@H](S[C@@H]2O[C@H](CO)[C@@H](O)[C@H](O)[C@H]2O)CC(=O)O[C@@H](/C(C)=C/[C@H](C)C(=O)CCCC2CC(=O)NC(=O)C2)[C@@H](C)[C@@H]1O | – | 3.75 µM (active)
COC1C(O)C(OC(N)=O)C(Oc2ccc3c(O)c(NC(=O)c4ccc(O)c(CC=C(C)C)c4)c(=O)oc3c2C)OC1(C)C (stereo not given) | -2.01% (inactive) | –
C=C1/C=C\C(CCC)=C\c2csc(n2)C(C)NC(=O)C[C@@]2(CC(=O)O)CCC(=C)[C@H](C1)S2 (stereo not given in full) | -4.45% (inactive) | –
COc1ccc2oc3c(OC)c(OC)c(OC)c(OC)c3c(=O)c2c1 | -19.6% [at 7.64 µM] (inactive) | –
CO[C@@H]1[C@H](O)[C@@H](C)O[C@@H](OC[C@H]2/C=C/C=C/C(=O)C(C)C[C@H](C)C(O[C@@H]3O[C@H](C)CC4(OC(=O)O[C@@H]4C)C3O)[C@@H](C)/C=C/C(=O)OC2C)[C@@H]1OC (stereo not given in full) | -25.2% (inactive) | –
C=C(NC(=O)c1csc(-c2nc3c(cc2O)-c2nc(cs2)C(=O)NC(C(C)O)C(=O)N/C(=C(\C)O)c2nc(cs2)C(=O)NC2c4nc(cs4)C(=O)NC(COC(=O)c4c5c6c(cccc6n4O)COC(=O)[C@@H](OC4C[C@](C)(O)[C@H](N(C)C)[C@H](C)O4)C2OC5)c2nc-3cs2)n1)C(N)=O (stereo not given in full) | -2.27% (inactive) | –
C=C1C[C@@]23C=CC(=O)[C@@](C)(CCC(=O)Nc4c(O)ccc(C(=O)O)c4O)C2C[C@@H]1CC3O (stereo not given in full) | -4.91% (inactive) | –
COc1ccc([C@@H]2c3cc(OC)c(OC)cc3C(=O)C(C)C2C)cc1OC (stereo not given in full) | -13.7% (inactive) | –
CCC[C@@H](C)/C=C(\C)[C@H](O)[C@H](C)/C=C/CC[C@@H](O)[C@H](C)[C@H](O)[C@H](C)[C@H](O)[C@H](C)[C@H]1O[C@H]([C@H](C)C(=O)O)CC[C@@H]1C | – | 3.34 µM (active)
COc1cc(/C=C/C(=O)O)ccc1O | -14.9% (inactive) | –
CN1C(=O)[C@]23SS[C@@]1(C)C(=O)N2[C@H]1Nc2ccccc2[C@]1(c1c[nH]c2ccccc12)[C@@H]3O | – | 0.838 µM (active)
CN1CC[C@]2(c3cccc4c3N[C@@H]3N(C)CC[C@]43[C@@]34CCN(C)[C@@H]3Nc3ccccc34)c3ccccc3N[C@H]12 | – | 18.8 µM (active)
CS/C=C/C(N)=O | 0% (inactive) | –
COc1ccc2cc(NC(=O)C3=NO[C@H]4[C@H](O)C=C[C@@H](Cl)[C@@]4(O)C3)c(=O)oc2c1OC | -10.6% (inactive) | –
CC(C)=CCC[C@@H](C)[C@@H]1CC[C@@]2(C)C[C@H]3C(C)=CC(=O)[C@@H]3/C(C=O)=C\C[C@H]12 | – | 10.6 µM (active)

From PubChem BioAssay (NCATS)
